This is an account of results in PubChem BioAssay (NCATS).

The nature of assay [1]: AP1 Signaling Pathway (AID 357).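 Note: ME-180 reporter cells stimulated with EGF at its EC50 level; % is set by controls: 0 for no effect and ±100 for the full control effect.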 The gist of the method:
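Cells are seeded overnight, exposed to compound titrations and an EC50 level of EGF for 5 hours at 37 °C, then loaded with CCF4 dye for 2.5 hours. Beta-lactamase activity under the AP-1 element is read as a blue/green ratio.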

Assay [2] is described as follows: NFAT Signaling Pathway (AID 444).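 Note: carbachol stimulus at about its EC50 of 1 µM final; % is set by controls: 0 for no effect and ±100 for the full control effect.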 The conditions noted are these: Jurkat NFAT-bla M1, carbachol, beta-lactamase ratio, 5 h; at 17.2 µM (top of the series) unless noted. The gist of the method:
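Jurkat cells carrying an NFAT-driven β-lactamase reporter and co-transfected muscarinic M1 receptor were treated with compound plus carbachol (1 uM final, an EC50 level) for 5 h at 37 °C. CCF4 loading followed for 1 h at RT; 460/530 nm ratio gave %activity.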

Assay [3] can be described thus: Stat Signaling Pathway (AID 446).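 Note: ME-180 cervical cancer cells given 40 pM IL-6 alongside compound; SIE-controlled beta-lactamase reporter measured as 460/530 nm FRET emission ratio; % is set by controls: 0 for no effect and ±100 for the full control effect.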 The gist of the method: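 Emission at 460 and 530 nm (excitation 405 nm) reports SIE-controlled beta-lactamase in ME-180 cells. Cells received compound with 40 pM IL-6 for 5 hrs at 37 C; data scaled between 300 pM IL-6 and 125 nM JAK-inhibitor controls.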
The target in assay [4] is Glucocorticoid receptor (Homo sapiens) (UniProt P04150). Briefly: GR-GFP Redistribution (AID 450;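 active = compounds whose dose series gives a full or clear partial fitted curve of increased nuclear translocation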; note: potency is the fitted concentration of half-maximal effect). The conditions noted are these: U2OS GR-GFP nuclear translocation, laser cytometry, 2 h.
Assay [5] shares this target. Briefly: GR-EFC Redistribution (AID 451; calls by dose curve; note: potency is the fitted concentration of half-maximal effect). The conditions noted are these: CHO-K1 GR-EFC translocation, beta-gal luminescence, 2 h. In short, it runs like this: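 CHO-K1 cells stably expressing nuclear-localized β-gal enzyme acceptor and GR fused C-terminally to the enzyme donor fragment; ligand-driven nuclear translocation restores β-gal by complementation. Compounds titrated up to 46 uM final, 2 h at 37 °C; luminescence read.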

The target of assay [6] is Mitogen-activated protein kinase 10 (Mus musculus) (UniProt Q61831). Kind of assay: JNK3 AlphaScreen Assay (AID 530).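 Note: kinase came from lysate of stimulated human HepG2 cells; signal reports phosphorylation of biotinylated GST-cJun 1-79 at Ser73 with 10 µM ATP; % is set by controls: 0 for no effect and ±100 for the full control effect.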 The gist of the method:
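Phosphorylation of biotinylated GST-cJun(1-79) at Ser73 is measured by AlphaScreen proximity luminescence. Enzyme is JNK3 in HepG2 lysates activated with interleukin-1beta and tumor necrosis factor alpha; ATP is 10 uM final.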
(In general: In Alpha technology, singlet oxygen from a donor bead excites a nearby acceptor bead.)

Assay [7] addresses 3',5'-cyclic-AMP phosphodiesterase 4B (Homo sapiens) (UniProt Q07343). Briefly: qHTS Assay for Inhibitors of PDE-IV (AID 607; active = well fitted activation curve with a large enough effect in the main read-out, with a control signal flat, not every such curve was filed as active; note: % of control where 0% means no effect). In short, it runs like this: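 The readout is membrane depolarisation from a cAMP-sensing CNG channel, detected with a potential dye at ex 535/em 590. Cells were HEK293-derived (endogenous PDE-IV) at 1000 cells/well, titrated up to 22.9 uM final.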
(In general: Quantitative high-throughput screening tests each substance at several concentrations.)

The nature of assay [8]: qHTS Assay for Lipid Storage Modulators (AID 1519; calls by dose curve). The note with it: Drosophila S3 cells, BODIPY lipid droplet/cell ratio, laser cytometry, cells loaded with oleic acid. In short, it runs like this: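 Cells seeded at 5,000 per well were treated with compounds over a concentration series and loaded with oleic acid (400 uM, as added). Lipid droplet fluorescence (488 nm excitation, 500-530 nm channel) was read by laser-scanning cytometry and normalized to 20 uM Triacsin C.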

The target in assay [9] is Ubiquitin carboxyl-terminal hydrolase 1 (Homo sapiens) (UniProt O94782). Briefly: Inhibitors of USP1/UAF1: Pilot qHTS (AID 504865; active = well fitted inhibition curve with a large enough effect;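 note: rhodamine fluorescence freed from ubiquitin-rhodamine substrate followed over time; top concentration of the series differs between compounds; % is set by controls: 0 for no effect and ±100 for the full control effect; nearly all actives have a fitted effect of over 35% in size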). In short, it runs like this:
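USP1/UAF1 complex at 1 nM preincubated 15 min at room temperature with compound, then Ub-Rho substrate added at 150 nM final. Fluorescence (480/540 nm) read kinetically in 50 mM HEPES pH 7.8, 0.5 mM EDTA, 1 mM TCEP, 0.1 mg/ml BSA, 0.01% Tween-20.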

The nature of assay [10]: qHTS profiling for inhibitors of Plasmodium falciparum proliferation (AID 504749; active = well fitted inhibition curve with a large enough effect; note: nearly all actives have a fitted effect of over 60% in size; note: potency is the fitted concentration of half-maximal effect). The note with it: P. falciparum in erythrocytes, SYBR Green DNA, 72 h; parasite line A. The gist of the method:
(§1)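 Quantitative HTS: compounds pinned into medium, infected erythrocytes added (0.3% parasitemia, 2.5% hematocrit), 72 h culture at 37 C under 5% CO2. Saponin/Triton lysis with SYBR Green I, overnight RT, then fluorescence read.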

The test system of assay [11] is CP191. The description is as above. The conditions noted are these: P. falciparum in erythrocytes, SYBR Green DNA, 72 h; series mostly up to 12.8 µM. In short, it runs like this: as §1
Assay [12] has as its system CP256. Described as above. The note with it: P. falciparum in erythrocytes, SYBR Green DNA, 72 h; series mostly up to 12.8 µM. The gist of the method:
as §1

The subject of assay [13] is FAB9. The description is as above. The note with it: P. falciparum in erythrocytes, SYBR Green DNA, 72 h; series mostly up to 12.8 µM. In short, it runs like this:
as §1

Assay [14] concerns JCK. The assay is described as above. The note with it: P. falciparum in erythrocytes, SYBR Green DNA, 72 h; series mostly up to 12.8 µM. In short, it runs like this:
as §1

For assay [15], the system named is PC49. The assay is described as above. The conditions noted are these: P. falciparum in erythrocytes, SYBR Green DNA, 72 h; series mostly up to 12.8 µM. The gist of the method: as §1
[16] abbreviates: measured here: cell count channel max response.
Setting [17] is: measured here: lipid channel max response.

SMILES strings stand for the structures. Where “and” joins values, the source holds several entries; their conditions need not be identical. Equal values may be shown once. Inconclusive results are not listed. Where a structure was tested more than once in an assay, its records may differ in their call. Calls of active or inactive are those of the source. Unless noted, calls come from the whole dose curve; as a rule, active = well fitted curve in either direction with a large enough effect (not every such curve was filed as active); inconclusive = small, poorly fitted or top-dose-only effect, or another doubt; inactive = flat fitted curve, though single readings scatter.

Chain of Glucocorticoid receptor (Homo sapiens) (P04150 whole entry, looked up, the tested form may be a part): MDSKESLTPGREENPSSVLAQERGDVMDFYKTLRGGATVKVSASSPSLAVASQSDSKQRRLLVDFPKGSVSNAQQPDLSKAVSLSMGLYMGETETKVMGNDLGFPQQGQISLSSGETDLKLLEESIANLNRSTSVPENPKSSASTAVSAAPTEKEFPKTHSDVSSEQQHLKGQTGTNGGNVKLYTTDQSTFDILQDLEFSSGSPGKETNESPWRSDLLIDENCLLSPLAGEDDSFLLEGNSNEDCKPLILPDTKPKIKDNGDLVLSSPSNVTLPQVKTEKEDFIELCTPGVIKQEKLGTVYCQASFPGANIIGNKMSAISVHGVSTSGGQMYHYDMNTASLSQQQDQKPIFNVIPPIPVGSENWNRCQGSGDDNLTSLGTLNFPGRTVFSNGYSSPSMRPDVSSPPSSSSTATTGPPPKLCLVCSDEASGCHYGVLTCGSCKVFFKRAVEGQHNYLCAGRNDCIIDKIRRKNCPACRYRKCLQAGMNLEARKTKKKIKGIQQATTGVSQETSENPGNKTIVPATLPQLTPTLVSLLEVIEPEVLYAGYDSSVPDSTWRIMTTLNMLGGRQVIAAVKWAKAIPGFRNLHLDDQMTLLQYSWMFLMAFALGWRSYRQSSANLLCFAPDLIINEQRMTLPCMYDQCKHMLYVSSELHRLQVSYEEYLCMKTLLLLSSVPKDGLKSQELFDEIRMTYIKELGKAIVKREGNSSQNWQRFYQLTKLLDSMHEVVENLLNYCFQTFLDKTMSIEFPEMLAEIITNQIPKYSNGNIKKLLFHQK
Chain of 3',5'-cyclic-AMP phosphodiesterase 4B (Homo sapiens) (Q07343 whole entry, looked up): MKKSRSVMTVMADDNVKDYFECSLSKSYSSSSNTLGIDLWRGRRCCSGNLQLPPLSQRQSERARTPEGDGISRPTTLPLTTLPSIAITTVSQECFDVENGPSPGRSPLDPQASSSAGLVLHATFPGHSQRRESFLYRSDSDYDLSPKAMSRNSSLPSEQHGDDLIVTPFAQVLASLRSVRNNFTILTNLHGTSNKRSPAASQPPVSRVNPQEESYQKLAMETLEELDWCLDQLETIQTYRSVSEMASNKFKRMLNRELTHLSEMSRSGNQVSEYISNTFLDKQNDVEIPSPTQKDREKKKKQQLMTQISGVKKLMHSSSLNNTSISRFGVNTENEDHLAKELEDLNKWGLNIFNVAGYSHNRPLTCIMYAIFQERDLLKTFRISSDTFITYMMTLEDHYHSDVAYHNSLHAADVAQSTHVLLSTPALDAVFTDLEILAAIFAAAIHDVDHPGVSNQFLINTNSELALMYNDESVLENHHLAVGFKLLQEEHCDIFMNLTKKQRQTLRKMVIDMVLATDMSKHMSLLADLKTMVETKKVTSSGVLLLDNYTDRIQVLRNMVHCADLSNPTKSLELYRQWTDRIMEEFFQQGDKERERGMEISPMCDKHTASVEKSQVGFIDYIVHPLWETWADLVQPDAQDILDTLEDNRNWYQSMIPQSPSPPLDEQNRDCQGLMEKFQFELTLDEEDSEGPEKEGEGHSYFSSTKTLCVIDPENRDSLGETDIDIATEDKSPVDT
Chain of Ubiquitin carboxyl-terminal hydrolase 1 (Homo sapiens) (O94782 whole entry, looked up): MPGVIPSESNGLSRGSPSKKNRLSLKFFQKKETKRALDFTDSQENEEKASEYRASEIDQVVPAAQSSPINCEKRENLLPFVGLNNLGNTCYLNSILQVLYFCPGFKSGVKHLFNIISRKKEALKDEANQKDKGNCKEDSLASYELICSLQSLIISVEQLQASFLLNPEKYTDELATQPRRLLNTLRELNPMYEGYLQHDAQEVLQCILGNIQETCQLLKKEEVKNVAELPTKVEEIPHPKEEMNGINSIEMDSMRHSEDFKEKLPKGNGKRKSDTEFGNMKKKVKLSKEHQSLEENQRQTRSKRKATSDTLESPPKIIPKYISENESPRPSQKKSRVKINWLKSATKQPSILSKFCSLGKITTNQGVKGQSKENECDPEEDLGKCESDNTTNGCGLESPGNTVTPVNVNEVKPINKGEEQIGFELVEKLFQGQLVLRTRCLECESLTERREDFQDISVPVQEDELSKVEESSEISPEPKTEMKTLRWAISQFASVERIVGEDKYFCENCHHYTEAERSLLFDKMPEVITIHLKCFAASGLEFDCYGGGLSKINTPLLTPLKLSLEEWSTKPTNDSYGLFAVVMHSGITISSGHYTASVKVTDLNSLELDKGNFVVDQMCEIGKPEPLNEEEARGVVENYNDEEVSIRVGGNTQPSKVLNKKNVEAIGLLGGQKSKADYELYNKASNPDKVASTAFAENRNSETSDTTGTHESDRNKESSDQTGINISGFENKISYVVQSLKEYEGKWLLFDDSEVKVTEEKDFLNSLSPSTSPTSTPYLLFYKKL

Consider `COc1cc(N)c(Cl)cc1C(=O)N[C@H]1CCN(CCCOc2ccc(F)cc2)C[C@H]1OC`, for which the result in [1], in assay [3] and in assay [7] was inactive. Further, the activity change, negative = inhibition in [2] was -12.4% (inactive); in assay [8] (at 25.7 µM (top of the series)), 2.27% (inactive). Besides, the Potency was > 20.6 µM (inactive) in [4]; > 20.6 µM (inactive) in [5]; 3.55 µM (active) in [10]; 2 µM (active) in assay [11]; 2.82 µM (active) in assay [12]. Moreover, the Potency entry in assay [6], in assay [9], in assay [13], in [14] and in assay [15] was “inactive” in each case. The max response in [8] (setting [16]) was -1.69%; in [8] (setting [17]) it was 0.873%.

In the case of `CC(C)(N=NC(C)(C)C(=N)N)C(=N)N`, the outcome in assay [1], in assay [3] and in assay [7] was inactive. For the same molecule, the activity change, negative = inhibition was 3.21% [at 7.69 µM] (inactive) in assay [2] and 6.18% (inactive) in assay [8] (at 57.5 µM (top of the series)). Moreover, the Potency in [4] is > 46 µM (inactive); in assay [5] it was > 9.22 µM (inactive). The Potency result in [6] and in assay [9] was “inactive” in each case. Moreover, the max response is -8.52% in assay [8] (setting [16]) and 0.846% in [8] (setting [17]).

Turning to `CC(C)n1c(/C=C\[C@@H](O)C[C@@H](O)CC(=O)O)c(-c2ccc(F)cc2)c2ccccc21`, the outcome in assay [1], in [3] and in [7] was inactive. Further, the activity change, negative = inhibition was 6.57% (inactive) in assay [2] and -2.74% (inactive) in assay [8] (at 25.7 µM (top of the series)). For the same molecule, the Potency in assay [4] and in assay [5] was > 20.6 µM (inactive) each time. Further, the Potency result in assay [6] was “inactive”. In addition, the max response in [8] (setting [16]) is -6.17%; in assay [8] (setting [17]) it was -6.63%.

For the molecule `C[C@@H](C(=O)O)c1ccc(N2Cc3ccccc3C2=O)cc1`, the molecule was called inactive in [1], in [3] and in assay [7]. Also, the figures for the activity change, negative = inhibition in [2] and in assay [8] (at 25.7 µM (top of the series)) were 11.8% (inactive) and -0.476% (inactive), respectively. For the same molecule, the Potency in assay [4] and in assay [5] was > 20.6 µM (inactive) throughout. In addition, the Potency entry in assay [6] and in [9] was “inactive” throughout. Also, the max response in assay [8] (setting [16]) was -8.47%; in [8] (setting [17]), -10.4%.

Regarding `Nc1c(O)cccc1C(=O)C[C@@H](N)C(=O)O`, the molecule was classed as inactive in assay [1], in [3] and in [7]. Besides, the activity change, negative = inhibition is -7.19% (inactive) in assay [2] and -1.89% (inactive) in assay [8] (at 25.7 µM (top of the series)). The Potency in [4] and in assay [5] was > 20.6 µM (inactive) throughout. Moreover, in assay [6], the Potency entry is “inactive”. Further, the max response in assay [8] (setting [16]) is -4.16%; in assay [8] (setting [17]), -9.91%.

On to `CC(=O)/C(C)=N\O`, for which the result in assay [1], in assay [3] and in assay [7] was inactive. In addition, the activity change, negative = inhibition in assay [2] was 4.19% [at 38 µM] (inactive); in assay [8] (at 57.5 µM (top of the series)), -1.01% (inactive). The Potency in assay [4] was 7.38 µM (active) and > 46 µM (inactive); in [5], > 46 µM (inactive). For the same molecule, the Potency entry in assay [6] and in assay [9] was “inactive” each time. Besides, the max response in assay [8] (setting [16]) is -2.91%; in assay [8] (setting [17]), -2.64%.

As to `C[C@@H]1CCc2cc(F)cc3c(=O)c(C(=O)O)cn1c23`, the call in assay [1], in assay [3] and in assay [7] was inactive. In addition, the figures for the activity change, negative = inhibition in assay [2] and in assay [8] (at 25.7 µM (top of the series)) were 7.91% (inactive) and -0.0799% (inactive), respectively. Further, the Potency in assay [4] and in assay [5] was > 20.6 µM (inactive) each time. The Potency entry in assay [6] and in assay [9] was “inactive” throughout. For the same molecule, the max response in assay [8] (setting [16]) was -3%; in assay [8] (setting [17]) it was -1.83%.

For `C[C@@H]1[C@H](C)CC[C@@]2(C(=O)O)CC[C@]3(C)C(=CC[C@H]4[C@@]5(C)CC[C@@H](O)C(C)(C)[C@@H]5CC[C@@]43C)[C@@H]12`, the result in [1], in assay [3] and in assay [7] was inactive. The values for the activity change, negative = inhibition in assay [2] and in assay [8] (at 25.7 µM (top of the series)) were -17.6% (inactive) and -4.31% (inactive), respectively. Also, the Potency in assay [4] and in [5] was > 20.6 µM (inactive) each time. Besides, the Potency result in assay [6] and in assay [9] was “inactive” throughout. The max response in [8] (setting [16]) is -6.67%; in [8] (setting [17]) it was -11%.
